PubChem BioAssay (Tox21)
Inconclusive results are not listed. Some compounds were tested as several samples or in several runs, with calls that do not always agree. The source made the active and inactive calls. The call rests on the fitted dose curve.

target: Acetylcholinesterase (Homo sapiens) (UniProt P22303); assay: Acetylcholinesterase (AChE) small molecule antagonists: enzyme-based qHTS assay (AID 1347397); details: Potency: AChE enzyme activity inhibition; outcome: AChE enzyme activity inhibition; series mostly up to 115 µM; activity change, negative = inhibition: at the top concentration; further: nearly all actives have a fitted effect of over 55% in size
Summary of the method: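 Human recombinant acetylcholinesterase; substrate acetylthiocholine; thiocholine quantified with DTNB (colorimetric). Compound preincubation 30 min RT; reaction 10 min RT.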
On the % scale 0 is the no-effect control and ±100 the full control effect.

Acetylcholinesterase (Homo sapiens), sequence (P22303 whole entry, looked up): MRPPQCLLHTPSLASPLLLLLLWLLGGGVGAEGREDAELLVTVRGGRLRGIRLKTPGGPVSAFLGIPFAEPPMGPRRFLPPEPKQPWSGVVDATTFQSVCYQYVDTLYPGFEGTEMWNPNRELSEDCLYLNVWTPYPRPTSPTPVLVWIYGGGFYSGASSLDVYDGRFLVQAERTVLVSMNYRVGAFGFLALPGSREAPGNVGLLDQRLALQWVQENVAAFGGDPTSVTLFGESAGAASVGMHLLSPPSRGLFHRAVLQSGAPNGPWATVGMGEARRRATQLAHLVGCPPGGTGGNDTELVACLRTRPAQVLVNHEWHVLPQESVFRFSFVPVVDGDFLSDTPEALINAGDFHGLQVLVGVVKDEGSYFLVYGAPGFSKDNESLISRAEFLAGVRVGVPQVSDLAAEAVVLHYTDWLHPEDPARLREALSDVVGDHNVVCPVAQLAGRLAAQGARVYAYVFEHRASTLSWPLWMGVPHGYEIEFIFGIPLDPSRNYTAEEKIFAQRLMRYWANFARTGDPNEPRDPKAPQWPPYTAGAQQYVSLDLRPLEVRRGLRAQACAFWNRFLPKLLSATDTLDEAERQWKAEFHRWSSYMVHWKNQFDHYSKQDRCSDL

SMILES | activity change, negative = inhibition | Potency
N#Cc1ccccc1C#N | -1.77% (inactive) | –
O=c1[nH]sc2cc(Cl)ccc12 | -0.495% [at 53 µM] (inactive) | –
CC[C@]1(O)C[C@H]2CN(CCc3c([nH]c4ccccc34)[C@@](C(=O)OC)(c3cc4c(cc3OC)N(C=O)[C@H]3[C@@](O)(C(=O)OC)[C@H](OC(C)=O)[C@]5(CC)C=CCN6CC[C@]43[C@@H]65)C2)C1 | 0.439% [at 53 µM] (inactive) | –
CC(=O)OCC(COC(C)=O)OC(C)=O | – | inactive
C=C(C)C(=O)Nc1ccc(Cl)c(Cl)c1 | – | inactive
O=Cc1ccc(Cl)c(Cl)c1 | 0.813% (inactive) | –
c1ccc2sc(SN3CCOCC3)nc2c1 | 3.3% [at 53 µM] (inactive) | –
COc1cc(/C=C/C(N)=O)cc(OC)c1OC | 0.945% [at 53 µM] (inactive) | –
CN(C)CCOC(C)(c1ccccc1)c1ccccn1 (stereo not given) | – | inactive
CC(=O)NCCCS(=O)(=O)O | 0.276% [at 53 µM] (inactive) | –
CCCCCC/C(C=O)=C\c1ccccc1 | – | inactive
CC(O)C#CC(C)O (stereo not given) | -5.77% (inactive) | –
CCN[C@H]1CN(CCCOC)S(=O)(=O)c2sc(S(N)(=O)=O)cc21 | -0.405% [at 53 µM] (inactive) | –
Oc1ccc(O)c2c(O)cccc12 | -23.5% (inactive) | –
O=Cc1cccc([N+](=O)[O-])c1 | 0.525% (inactive) | –
CCCCC=O | 1.16% (inactive) | –
O=c1[nH]cnc2nc[nH]c12 | 2.23% [at 53 µM] (inactive) | –
O=C(O)CCCCCCCCCC(=O)O | 0.389% (inactive) | –
CCC(=O)/C=C/C1C(C)=CCCC1(C)C (stereo not given) | – | inactive
CCCCOC(=O)[C@H](C)O | -0.278% (inactive) | –

target: Acetylcholinesterase (Homo sapiens) (UniProt P22303); assay: Acetylcholinesterase (AChE) small molecule antagonists: fluorescence cell-based qHTS assay (AID 1347398); details: SH-SY5Y cells; Potency: AChE activity; outcome: AChE activity; series mostly up to 115 µM; activity change, negative = inhibition: at the top concentration; further: nearly all actives have a fitted effect of over 50% in size; further: potency means the concentration at half of the fitted maximal effect
Summary of the method: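 Thiocholine generated from acetylthiocholine by SH-SY5Y cell AChE is detected with Thiolite Green (Ex/Em 490/520 nm) after 40 min at room temperature, following 30 min compound pretreatment at 37 C.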

SMILES | Potency | activity change, negative = inhibition
CCCCC(CC)CO (stereo not given) | inactive | –
COc1ccc(OC)c(N=Nc2c(O)ccc3ccccc23)c1 | – | -9.04% (inactive)
CCCC(=O)OCCC(C)C | – | 4.71% (inactive)
O=C(NCCN1CCOCC1)c1ccc(Cl)cc1 | – | 19.9% [at 53.7 µM] (inactive)
O=C(O)c1cc(Cl)cc(Cl)c1O | – | -0.113% (inactive)
Cc1c(C(N)=O)cc([N+](=O)[O-])cc1[N+](=O)[O-] | inactive | –
CCCCNc1ccccc1 | – | 3.21% (inactive)
Cc1ccc(C)c(C)c1 | inactive | –
CC1=C2[C@@H]([C@H](C)CC[C@H]2/C=C(\C)C(=O)O)[C@H](O)C1 | – | 7.92% (inactive)
C/C=C/c1ccc(O)c(OC)c1 | inactive | –
Nc1ccn([C@H]2CS[C@@H](CO)O2)c(=O)n1 | – | 1.24% (inactive)
CC1(C)Cc2cccc(N)c2O1 | – | -6.02% (inactive)
Cc1ncc([N+](=O)[O-])n1C | inactive | –
COC(=O)CCCCC(=O)OC | inactive | –
Cc1ccccc1S(=O)(=O)O | – | 0.86% (inactive)
CCCOCCOCCO | – | 4% (inactive)
OCCCCC(O)CO (stereo not given) | – | 3.42% (inactive)
O=C(O)Cn1cnnn1 | – | 0.281% [at 53.7 µM] (inactive)
CCCCCCCCN(C)C | – | 2.74% (inactive)
O=C(O)c1cc(Br)c(O)c(Br)c1 | – | 1.88% (inactive)

SMILES | Potency | activity change, negative = inhibition
N#Cc1ccccc1C#N | – | 0.461% (inactive)
O=c1[nH]sc2cc(Cl)ccc12 | – | 43.3% [at 53.7 µM] (inactive)
CC[C@]1(O)C[C@H]2CN(CCc3c([nH]c4ccccc34)[C@@](C(=O)OC)(c3cc4c(cc3OC)N(C=O)[C@H]3[C@@](O)(C(=O)OC)[C@H](OC(C)=O)[C@]5(CC)C=CCN6CC[C@]43[C@@H]65)C2)C1 | – | 2.14% [at 53.7 µM] (inactive)
CC(=O)OCC(COC(C)=O)OC(C)=O | 31.3 µM (active) and inactive | –
C=C(C)C(=O)Nc1ccc(Cl)c(Cl)c1 | inactive | –
O=Cc1ccc(Cl)c(Cl)c1 | – | 0.915% (inactive)
c1ccc2sc(SN3CCOCC3)nc2c1 | – | 0.139% [at 53.7 µM] (inactive)
COc1cc(/C=C/C(N)=O)cc(OC)c1OC | – | 10.5% [at 53.7 µM] (inactive)
CN(C)CCOC(C)(c1ccccc1)c1ccccn1 (stereo not given) | inactive | –
CC(=O)NCCCS(=O)(=O)O | – | 2.74% [at 53.7 µM] (inactive)
CCCCCC/C(C=O)=C\c1ccccc1 | inactive | –
CC(O)C#CC(C)O (stereo not given) | – | 6.4% (inactive)
CCN[C@H]1CN(CCCOC)S(=O)(=O)c2sc(S(N)(=O)=O)cc21 | – | 4.89% [at 53.7 µM] (inactive)
Oc1ccc(O)c2c(O)cccc12 | – | 4.82% (inactive)
O=Cc1cccc([N+](=O)[O-])c1 | – | -1.73% (inactive)
CCCCC=O | – | -0.609% (inactive)
O=c1[nH]cnc2nc[nH]c12 | – | 10.1% [at 53.7 µM] (inactive)
O=C(O)CCCCCCCCCC(=O)O | – | 1.46% (inactive)
CCC(=O)/C=C/C1C(C)=CCCC1(C)C (stereo not given) | inactive | –
CCCCOC(=O)[C@H](C)O | – | -0.444% (inactive)
